Measurements as given in the supplement of paper PMC10849652.
Targets with a hit are over-represented here; the source holds about 7,900 in all. About 0.6% of all pairs of compound and target were hits.

How the values were obtained:
Assay in all cases: log2 fold change, soluble protein after heating vs DMSO (PISA); higher = thermal stabilisation; K562 cells, 10 uM, 30 min; active = over 0.2 and 3.5 SD of the protein, either way, in both replicates (recomputed)
[1] = compound: CS(=O)(=O)c1ccc(-c2cnc(N)c(C(=O)Nc3ccccc3)n2)cc1
In short: (§1)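 Values are thermal stability changes relative to control samples and are taken from duplicates. They are stated as log2 fold changes. Before quantification by TMTpro 16plex LC-MS/MS with equalised channel sums, K562 cells at 2×10^6 cells/mL were treated with 10 μM compound for 30 min, heated in aliquots for 3 min across 48°C-58°C, pooled, extracted in PBS with 0.5% NP-40 at 4°C, and centrifuged at 21,000xg for 90 min to give the soluble supernatant.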

crizotinib = compound: C[C@@H](Oc1cc(-c2cnn(C3CCNCC3)c2)cnc1N)c1c(Cl)ccc(F)c1Cl [crizotinib]
In short: as §1

[2] = compound: C[C@@H]1COCCN1C2=NC(=NC(=C2)C3(CC3)S(=O)(=O)C)C4=C5C=CNC5=CC=C4
In short: as §1

[3] = compound: C[C@H](C1=CC=C(C=C1)C(=O)NC2=C3C=CNC3=NC=C2)N
In short: as §1

duvelisib = compound: C[C@H](Nc1ncnc2nc[nH]c12)c1cc2cccc(Cl)c2c(=O)n1-c1ccccc1 [duvelisib]
In short: as §1

tozasertib = compound: Cc1cc(Nc2cc(N3CCN(C)CC3)nc(Sc3ccc(NC(=O)C4CC4)cc3)n2)n[nH]1 [tozasertib]
In short: as §1

[4] = compound: Cc1cc(SCc2sc(-c3ccc(C(F)(F)F)cc3)nc2C)ccc1OCC(=O)O
In short: as §1

doramapimod = compound: Cc1ccc(-n2nc(C(C)(C)C)cc2NC(=O)Nc2ccc(OCCN3CCOCC3)c3ccccc23)cc1 [doramapimod]
In short: as §1

ispinesib = compound: Cc1ccc(C(=O)N(CCCN)[C@@H](c2nc3cc(Cl)ccc3c(=O)n2Cc2ccccc2)C(C)C)cc1 [ispinesib]
In short: as §1

bafetinib = compound: Cc1ccc(NC(=O)c2ccc(CN3CC[C@H](N(C)C)C3)c(C(F)(F)F)c2)cc1Nc1nccc(-c2cncnc2)n1 [bafetinib]
In short: as §1

nilotinib = compound: Cc1cn(-c2cc(NC(=O)c3ccc(C)c(Nc4nccc(-c5cccnc5)n4)c3)cc(C(F)(F)F)c2)cn1 [nilotinib]
In short: as §1

[5] = compound: Cc1nc(Nc2n[nH]c3c2CN(C(=O)N[C@H](CN(C)C)c2ccccc2)C3(C)C)c2sccc2n1
In short: as §1

dasatinib = compound: Cc1nc(Nc2ncc(C(=O)Nc3c(C)cccc3Cl)s2)cc(N2CCN(CCO)CC2)n1 [dasatinib]
In short: as §1

[6] = compound: Cc1ncc(-c2ccnc(Nc3ccc(S(C)(=O)=O)cc3)n2)n1C(C)C
In short: as §1

[7] = compound: Cn1cc(-c2ccc3c(c2)CCN3C(=O)Cc2cccc(C(F)(F)F)c2)c2c(N)ncnc21
In short: as §1

[8] = compound: Cn1cc(-c2ccc3nnc(C(F)(F)c4ccc5ncccc5c4)n3n2)cn1
In short: as §1

tipifarnib = compound: Cn1cncc1[C@@](N)(c1ccc(Cl)cc1)c1ccc2c(c1)c(-c1cccc(Cl)c1)cc(=O)n2C [tipifarnib]
In short: as §1

mubritinib = compound: FC(F)(F)c1ccc(/C=C/c2nc(COc3ccc(CCCCn4ccnn4)cc3)co2)cc1 [mubritinib]
In short: as §1

gandotinib = compound: Cc1cc(Nc2cc(CN3CCOCC3)c3nc(C)c(Cc4ccc(Cl)cc4F)n3n2)n[nH]1 [gandotinib]
In short: as §1

[9] = compound: Cc1cccc(CC(=O)N2CCc3c2ccc(-c2cn(C)c4ncnc(N)c24)c3F)n1
In short: as §1

Measured: log2 fold change

TMBIM6 isoform 2 (UniProt P55061)
Chain of UniProt P55061 (P55061 whole entry, looked up): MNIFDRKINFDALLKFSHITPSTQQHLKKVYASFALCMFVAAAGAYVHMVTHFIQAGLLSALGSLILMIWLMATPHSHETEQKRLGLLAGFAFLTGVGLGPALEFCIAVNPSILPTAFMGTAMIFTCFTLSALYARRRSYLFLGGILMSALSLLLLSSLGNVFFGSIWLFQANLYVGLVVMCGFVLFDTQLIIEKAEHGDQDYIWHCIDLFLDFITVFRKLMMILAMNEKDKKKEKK
inactive: [1] -0.066 | [2] 0.033 | [3] -0.049 | duvelisib 0.046 | tozasertib -0.066 | [4] -0.03 | doramapimod -0.053 | ispinesib -0.407 | bafetinib -0.135 | nilotinib -0.158 | [5] 0.028 | dasatinib -0.081 | [6] -0.037 | [7] 0.063 | [8] -0.073 | tipifarnib -0.269 | mubritinib 0.036
active: crizotinib -0.451

SMARCA4 (UniProt P51532)
inactive: [1] 0.216 | crizotinib 0.01 | [2] 0.036 | [3] 0.188 | duvelisib 0.065 | gandotinib 0.042 | [4] -0.064 | doramapimod 0.085 | ispinesib -0.248 | bafetinib 0.149 | [9] -0.118 | dasatinib 0.118 | [7] -0.036 | [8] 0.033 | tipifarnib 0.197 | mubritinib 0.101

SMARCE1 (UniProt Q969G3)
Chain of UniProt Q969G3 (Q969G3 whole entry, looked up): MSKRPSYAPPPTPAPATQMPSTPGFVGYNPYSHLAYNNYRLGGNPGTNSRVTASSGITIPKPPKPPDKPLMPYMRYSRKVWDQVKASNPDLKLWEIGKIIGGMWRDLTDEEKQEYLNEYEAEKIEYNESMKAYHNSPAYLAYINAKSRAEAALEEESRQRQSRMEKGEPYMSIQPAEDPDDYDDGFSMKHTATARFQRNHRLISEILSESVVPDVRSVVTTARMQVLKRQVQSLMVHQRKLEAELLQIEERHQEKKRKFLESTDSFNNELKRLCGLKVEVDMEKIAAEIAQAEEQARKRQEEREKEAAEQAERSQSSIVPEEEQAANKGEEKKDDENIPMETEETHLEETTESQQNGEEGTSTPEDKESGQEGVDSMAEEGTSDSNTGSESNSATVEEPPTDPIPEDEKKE
inactive: [1] -0.088 | crizotinib 0.011 | [2] 0.048 | [3] 0.093 | duvelisib 0.014 | gandotinib -0.087 | tozasertib 0.091 | [4] 0.135 | doramapimod 0.052 | ispinesib 0.048 | bafetinib -0.181 | [9] 0.041 | nilotinib -0.191 | [5] 0.16 | dasatinib -0.07 | [6] -0.055 | [7] -0.056 | [8] -0.09 | tipifarnib -0.082 | mubritinib -0.274

SLC38A2 (UniProt Q96QD8)
inactive: [1] 0.031 | crizotinib 0.028 | [2] 0.075 | [3] -0.075 | duvelisib 0.068 | tozasertib -0.009 | [4] 0 | doramapimod -0.03 | ispinesib -0.049 | bafetinib -0.112 | nilotinib -0.037 | [5] 0.039 | dasatinib 0.047 | [6] 0.029 | [7] -0.055 | [8] 0.029 | tipifarnib -0.073 | mubritinib 0.017

SQSTM1 (UniProt Q13501)
inactive: [1] 0.1 | crizotinib -0.149 | [2] -0.059 | [3] 0.042 | duvelisib 0 | gandotinib 0.168 | tozasertib 0.044 | [4] -0.027 | doramapimod 0.008 | ispinesib -0.019 | bafetinib -0.138 | [9] 0.056 | nilotinib 0.042 | [5] -0.227 | dasatinib -0.006 | [6] 0.172 | [7] 0.001 | [8] 0.022 | tipifarnib 0.186 | mubritinib 0.034

SPTBN1 (UniProt Q01082)
Chain of UniProt Q01082 (Q01082 whole entry, looked up): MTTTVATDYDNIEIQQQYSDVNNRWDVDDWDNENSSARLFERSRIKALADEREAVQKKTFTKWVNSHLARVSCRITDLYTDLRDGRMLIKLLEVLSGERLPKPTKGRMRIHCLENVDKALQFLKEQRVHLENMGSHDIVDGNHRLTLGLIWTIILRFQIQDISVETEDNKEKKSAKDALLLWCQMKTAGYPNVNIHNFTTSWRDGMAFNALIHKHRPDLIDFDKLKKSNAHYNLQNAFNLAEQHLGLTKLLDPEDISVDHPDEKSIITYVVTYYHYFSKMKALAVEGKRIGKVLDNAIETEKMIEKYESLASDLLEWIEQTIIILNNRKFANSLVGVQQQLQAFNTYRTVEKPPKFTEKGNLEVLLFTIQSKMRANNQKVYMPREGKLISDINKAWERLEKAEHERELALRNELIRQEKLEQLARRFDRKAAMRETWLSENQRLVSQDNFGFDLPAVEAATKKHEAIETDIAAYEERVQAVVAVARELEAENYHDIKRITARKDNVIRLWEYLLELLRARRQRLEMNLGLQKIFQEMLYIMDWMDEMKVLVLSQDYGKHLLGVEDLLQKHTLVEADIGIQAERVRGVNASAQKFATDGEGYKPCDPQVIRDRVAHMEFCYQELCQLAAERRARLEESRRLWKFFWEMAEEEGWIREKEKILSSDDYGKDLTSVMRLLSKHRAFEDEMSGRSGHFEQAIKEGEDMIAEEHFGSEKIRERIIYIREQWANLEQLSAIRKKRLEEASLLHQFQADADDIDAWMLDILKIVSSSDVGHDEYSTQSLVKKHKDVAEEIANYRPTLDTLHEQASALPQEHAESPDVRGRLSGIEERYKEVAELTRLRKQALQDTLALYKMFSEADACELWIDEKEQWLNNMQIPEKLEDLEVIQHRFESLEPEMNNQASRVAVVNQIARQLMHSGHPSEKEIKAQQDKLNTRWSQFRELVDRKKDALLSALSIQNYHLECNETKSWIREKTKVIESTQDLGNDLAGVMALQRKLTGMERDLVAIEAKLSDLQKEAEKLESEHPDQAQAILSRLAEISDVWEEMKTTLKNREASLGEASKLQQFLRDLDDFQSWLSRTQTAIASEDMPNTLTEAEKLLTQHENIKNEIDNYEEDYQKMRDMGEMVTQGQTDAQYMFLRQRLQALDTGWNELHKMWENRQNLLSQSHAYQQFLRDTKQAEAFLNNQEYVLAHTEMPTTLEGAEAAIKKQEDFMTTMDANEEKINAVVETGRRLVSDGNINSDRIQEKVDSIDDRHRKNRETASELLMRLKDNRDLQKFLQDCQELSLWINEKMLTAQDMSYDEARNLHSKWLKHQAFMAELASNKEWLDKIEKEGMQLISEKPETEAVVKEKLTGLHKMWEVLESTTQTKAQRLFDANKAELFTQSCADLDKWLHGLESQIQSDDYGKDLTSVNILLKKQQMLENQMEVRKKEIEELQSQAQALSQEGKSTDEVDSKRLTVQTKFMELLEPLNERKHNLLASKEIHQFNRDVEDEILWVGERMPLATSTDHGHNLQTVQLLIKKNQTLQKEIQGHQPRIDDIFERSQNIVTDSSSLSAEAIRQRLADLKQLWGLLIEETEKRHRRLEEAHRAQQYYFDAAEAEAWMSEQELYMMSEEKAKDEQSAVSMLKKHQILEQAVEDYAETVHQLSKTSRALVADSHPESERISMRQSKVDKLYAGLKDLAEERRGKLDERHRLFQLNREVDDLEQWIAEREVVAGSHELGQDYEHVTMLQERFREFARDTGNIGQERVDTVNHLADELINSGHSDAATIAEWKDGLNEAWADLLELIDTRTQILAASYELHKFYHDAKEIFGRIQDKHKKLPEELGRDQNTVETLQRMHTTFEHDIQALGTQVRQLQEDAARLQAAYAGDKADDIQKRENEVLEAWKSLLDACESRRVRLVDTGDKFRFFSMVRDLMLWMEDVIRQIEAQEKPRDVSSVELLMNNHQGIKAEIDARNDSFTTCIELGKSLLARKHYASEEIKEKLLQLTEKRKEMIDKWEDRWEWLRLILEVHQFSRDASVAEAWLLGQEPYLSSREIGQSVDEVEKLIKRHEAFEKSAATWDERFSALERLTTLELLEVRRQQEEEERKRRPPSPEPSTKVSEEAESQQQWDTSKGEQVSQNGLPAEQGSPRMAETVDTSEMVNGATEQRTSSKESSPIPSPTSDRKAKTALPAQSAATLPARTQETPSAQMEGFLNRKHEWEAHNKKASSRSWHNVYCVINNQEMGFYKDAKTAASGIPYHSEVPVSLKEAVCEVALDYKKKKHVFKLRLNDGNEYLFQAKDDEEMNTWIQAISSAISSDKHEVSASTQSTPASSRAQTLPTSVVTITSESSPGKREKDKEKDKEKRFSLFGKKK
inactive: [1] 0.018 | crizotinib 0.042 | [2] 0.008 | [3] 0.039 | duvelisib 0.016 | gandotinib -0.039 | tozasertib 0.046 | [4] 0.094 | doramapimod 0.021 | ispinesib 0.03 | bafetinib 0.064 | [9] -0.017 | nilotinib -0.01 | [5] -0.145 | dasatinib -0.043 | [6] 0.054 | [7] -0.009 | [8] -0.007 | tipifarnib -0.045 | mubritinib -0.075

SRCAP (UniProt Q6ZRS2)
inactive: [1] -0.015 | crizotinib -0.276 | [3] -0.111 | duvelisib 0.039 | gandotinib -0.069 | tozasertib 0.064 | [4] -0.035 | doramapimod 0.051 | ispinesib 0 | bafetinib -0.057 | [9] -0.001 | nilotinib 0.072 | [5] 0.152 | dasatinib -0.038 | [6] -0.007 | [7] -0.061 | [8] 0.037 | tipifarnib 0.083 | mubritinib 0.05

TBC1D20 isoform 3 (UniProt Q96BZ9)
inactive: [1] 0.039 | crizotinib -0.121 | [2] 0.088 | [3] 0.036 | gandotinib -0.078 | doramapimod 0.05 | ispinesib 0.113 | bafetinib -0.03 | [9] -0.083 | nilotinib 0.07 | [5] -0.023 | [6] 0.033 | [7] 0.121 | [8] 0.233 | tipifarnib -0.077 | mubritinib 0.129

SPPL2B (UniProt Q8TCT7)
Chain of UniProt Q8TCT7 (Q8TCT7 whole entry, looked up): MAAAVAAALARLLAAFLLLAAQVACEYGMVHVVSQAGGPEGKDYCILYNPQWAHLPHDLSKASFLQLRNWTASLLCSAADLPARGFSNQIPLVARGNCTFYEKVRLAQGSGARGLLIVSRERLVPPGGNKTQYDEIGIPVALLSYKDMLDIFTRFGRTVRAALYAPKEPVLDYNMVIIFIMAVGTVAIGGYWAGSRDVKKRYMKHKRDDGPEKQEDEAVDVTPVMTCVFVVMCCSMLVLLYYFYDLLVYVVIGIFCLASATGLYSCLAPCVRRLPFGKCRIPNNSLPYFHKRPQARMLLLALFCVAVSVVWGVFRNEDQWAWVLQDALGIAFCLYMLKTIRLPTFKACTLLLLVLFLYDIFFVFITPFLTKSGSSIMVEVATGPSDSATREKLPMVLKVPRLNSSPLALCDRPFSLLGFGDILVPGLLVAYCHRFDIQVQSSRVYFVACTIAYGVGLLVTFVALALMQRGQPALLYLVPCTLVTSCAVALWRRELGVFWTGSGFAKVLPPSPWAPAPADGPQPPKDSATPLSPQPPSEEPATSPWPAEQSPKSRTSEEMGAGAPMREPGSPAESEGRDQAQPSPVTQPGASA
inactive: [1] 0.049 | crizotinib -0.011 | [2] -0.072 | [3] 0.006 | duvelisib 0.031 | gandotinib -0.004 | tozasertib -0.032 | [4] -0.022 | doramapimod 0.01 | ispinesib -0.026 | bafetinib -0.087 | [9] 0.066 | nilotinib -0.016 | [5] -0.006 | dasatinib -0.066 | [6] 0.009 | [7] 0.116 | [8] -0.118 | tipifarnib 0.036 | mubritinib -0.008

SRXN1 (UniProt Q9BYN0)
inactive: [1] 0.009 | crizotinib -0.295 | [2] 0.09 | [3] -0.091 | gandotinib 0.01 | tozasertib -0.086 | doramapimod 0.076 | ispinesib -0.16 | bafetinib -0.011 | [9] -0.157 | nilotinib -0.017 | [5] -0.088 | [6] 0.093 | [7] 0.134 | [8] 0.056 | tipifarnib -0.149 | mubritinib 0.127

TGFBR1 isoform 2 (UniProt P36897)
active: [1] 0.254
inactive: crizotinib 0.133 | [2] -0.031 | [3] 0.024 | duvelisib -0.019 | gandotinib 0.101 | tozasertib 0.026 | [4] 0.014 | doramapimod -0.005 | ispinesib -0.156 | bafetinib -0.009 | [9] -0.052 | nilotinib -0.049 | [5] -0.018 | [6] 0.007 | [7] -0.046 | [8] 0.001 | tipifarnib 0.017 | mubritinib -0.113

SLC29A3 (UniProt Q9BZD2)
inactive: [1] 0.014 | [2] -0.098 | [3] 0.078 | duvelisib 0.069 | tozasertib 0.097 | [4] 0.055 | doramapimod 0.015 | bafetinib -0.111 | nilotinib -0.055 | [5] 0.127 | dasatinib -0.059 | [6] 0.012 | [7] 0.167 | [8] 0.102 | tipifarnib 0.035 | mubritinib 0.005
active: crizotinib -0.559 | ispinesib -1.02

SPECC1 (UniProt Q5M775)
inactive: [1] -0.104 | crizotinib -0.085 | [2] -0.02 | [3] 0.045 | duvelisib 0.014 | gandotinib -0.18 | tozasertib 0.007 | [4] -0.036 | doramapimod 0.137 | ispinesib -0.079 | bafetinib -0.102 | [9] -0.1 | nilotinib -0.108 | [5] -0.133 | dasatinib -0.067 | [6] 0.063 | [7] -0.035 | [8] 0.089 | tipifarnib 0.028 | mubritinib 0.044

TATDN2 (UniProt Q93075)
inactive: [1] 0.002 | crizotinib -0.061 | [2] 0.028 | [3] 0.078 | duvelisib 0.019 | gandotinib 0.106 | tozasertib 0.136 | [4] 0.045 | doramapimod 0.063 | bafetinib 0.088 | [9] -0.151 | nilotinib 0.137 | [5] -0.217 | dasatinib -0.042 | [6] -0.043 | [7] -0.059 | tipifarnib 0.074

TAMM41 isoform 3 (UniProt Q96BW9)
active: crizotinib -0.232 | ispinesib -0.249 | bafetinib -0.278
inactive: [1] 0.064 | [2] 0.073 | [3] -0.016 | duvelisib 0.032 | gandotinib -0.04 | tozasertib -0.036 | [4] 0.05 | doramapimod -0.048 | [9] -0.041 | nilotinib -0.112 | [5] -0.005 | dasatinib -0.108 | [6] 0.026 | [7] 0.037 | [8] 0.028 | tipifarnib -0.043 | mubritinib -0.044

SUN1 isoform 9 (UniProt O94901)
Chain of UniProt O94901 (O94901 whole entry, looked up): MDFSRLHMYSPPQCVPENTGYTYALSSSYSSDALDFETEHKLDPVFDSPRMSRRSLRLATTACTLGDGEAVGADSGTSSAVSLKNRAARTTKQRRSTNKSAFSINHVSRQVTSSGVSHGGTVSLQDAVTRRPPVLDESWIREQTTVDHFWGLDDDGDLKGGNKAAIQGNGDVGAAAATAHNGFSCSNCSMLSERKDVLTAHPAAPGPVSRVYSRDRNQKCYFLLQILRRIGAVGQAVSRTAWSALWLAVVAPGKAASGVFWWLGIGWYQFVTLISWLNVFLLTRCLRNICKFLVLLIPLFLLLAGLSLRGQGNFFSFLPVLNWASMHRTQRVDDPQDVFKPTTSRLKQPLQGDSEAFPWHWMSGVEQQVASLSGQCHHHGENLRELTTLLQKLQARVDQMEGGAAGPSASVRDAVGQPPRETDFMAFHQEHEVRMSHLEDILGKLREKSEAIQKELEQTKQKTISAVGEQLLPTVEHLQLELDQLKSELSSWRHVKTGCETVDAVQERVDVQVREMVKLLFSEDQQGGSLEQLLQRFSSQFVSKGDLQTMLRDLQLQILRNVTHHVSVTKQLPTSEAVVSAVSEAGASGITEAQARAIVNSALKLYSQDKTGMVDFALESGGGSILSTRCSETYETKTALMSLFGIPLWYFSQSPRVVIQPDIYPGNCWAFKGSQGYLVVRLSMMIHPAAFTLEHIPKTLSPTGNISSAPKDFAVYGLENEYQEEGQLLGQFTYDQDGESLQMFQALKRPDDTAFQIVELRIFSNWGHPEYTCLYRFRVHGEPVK
inactive: [1] -0.03 | crizotinib -0.067 | [2] -0.005 | [3] 0.006 | duvelisib -0.059 | gandotinib -0.052 | tozasertib -0.047 | [4] -0.017 | doramapimod 0.089 | [9] -0.036 | nilotinib -0.014 | [5] -0.115 | dasatinib 0.007 | [6] -0.018 | [7] -0.141 | [8] -0.055 | tipifarnib 0.039 | mubritinib -0.021
active: ispinesib -0.324

SLC27A2 (UniProt O14975)
Chain of UniProt O14975 (O14975 whole entry, looked up): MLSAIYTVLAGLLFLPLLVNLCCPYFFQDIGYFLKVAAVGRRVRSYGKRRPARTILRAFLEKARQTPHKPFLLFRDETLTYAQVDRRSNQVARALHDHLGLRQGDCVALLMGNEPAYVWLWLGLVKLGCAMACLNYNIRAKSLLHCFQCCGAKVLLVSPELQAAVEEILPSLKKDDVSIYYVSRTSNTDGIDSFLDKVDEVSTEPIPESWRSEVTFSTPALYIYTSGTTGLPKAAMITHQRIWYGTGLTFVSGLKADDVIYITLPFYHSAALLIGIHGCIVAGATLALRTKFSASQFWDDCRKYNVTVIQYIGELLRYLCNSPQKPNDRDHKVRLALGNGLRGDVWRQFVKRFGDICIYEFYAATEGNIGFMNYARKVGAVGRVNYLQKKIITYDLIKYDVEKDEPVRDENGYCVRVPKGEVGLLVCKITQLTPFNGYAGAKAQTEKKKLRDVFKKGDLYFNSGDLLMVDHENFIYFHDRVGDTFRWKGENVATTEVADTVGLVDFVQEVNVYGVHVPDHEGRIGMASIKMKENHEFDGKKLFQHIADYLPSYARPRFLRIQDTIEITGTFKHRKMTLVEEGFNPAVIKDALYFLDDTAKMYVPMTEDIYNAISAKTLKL
active: [1] 0.273
inactive: crizotinib 0.046 | [2] -0.005 | [3] -0.031 | duvelisib 0.094 | gandotinib 0.094 | tozasertib 0.166 | [4] 0.108 | doramapimod 0.027 | ispinesib -0.056 | bafetinib 0.044 | [9] 0.005 | nilotinib 0.179 | [5] -0.104 | dasatinib -0.106 | [6] 0.025 | [7] 0.054 | [8] 0.073 | tipifarnib 0.187 | mubritinib -0.001
